Hit rate of the full screen: of about 310,000 compounds, about 14,000 (4.5%) showed an effect of 50% or more. The effect is printed as a negative number. This excerpt belongs to a sample that is enriched for strong results.
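Also: peak tail current of the secondary pulse compared with the same well before compound.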

Sequence of human ether-à-go-go-related gene (hERG) potassium channel (Q12809 whole entry, looked up): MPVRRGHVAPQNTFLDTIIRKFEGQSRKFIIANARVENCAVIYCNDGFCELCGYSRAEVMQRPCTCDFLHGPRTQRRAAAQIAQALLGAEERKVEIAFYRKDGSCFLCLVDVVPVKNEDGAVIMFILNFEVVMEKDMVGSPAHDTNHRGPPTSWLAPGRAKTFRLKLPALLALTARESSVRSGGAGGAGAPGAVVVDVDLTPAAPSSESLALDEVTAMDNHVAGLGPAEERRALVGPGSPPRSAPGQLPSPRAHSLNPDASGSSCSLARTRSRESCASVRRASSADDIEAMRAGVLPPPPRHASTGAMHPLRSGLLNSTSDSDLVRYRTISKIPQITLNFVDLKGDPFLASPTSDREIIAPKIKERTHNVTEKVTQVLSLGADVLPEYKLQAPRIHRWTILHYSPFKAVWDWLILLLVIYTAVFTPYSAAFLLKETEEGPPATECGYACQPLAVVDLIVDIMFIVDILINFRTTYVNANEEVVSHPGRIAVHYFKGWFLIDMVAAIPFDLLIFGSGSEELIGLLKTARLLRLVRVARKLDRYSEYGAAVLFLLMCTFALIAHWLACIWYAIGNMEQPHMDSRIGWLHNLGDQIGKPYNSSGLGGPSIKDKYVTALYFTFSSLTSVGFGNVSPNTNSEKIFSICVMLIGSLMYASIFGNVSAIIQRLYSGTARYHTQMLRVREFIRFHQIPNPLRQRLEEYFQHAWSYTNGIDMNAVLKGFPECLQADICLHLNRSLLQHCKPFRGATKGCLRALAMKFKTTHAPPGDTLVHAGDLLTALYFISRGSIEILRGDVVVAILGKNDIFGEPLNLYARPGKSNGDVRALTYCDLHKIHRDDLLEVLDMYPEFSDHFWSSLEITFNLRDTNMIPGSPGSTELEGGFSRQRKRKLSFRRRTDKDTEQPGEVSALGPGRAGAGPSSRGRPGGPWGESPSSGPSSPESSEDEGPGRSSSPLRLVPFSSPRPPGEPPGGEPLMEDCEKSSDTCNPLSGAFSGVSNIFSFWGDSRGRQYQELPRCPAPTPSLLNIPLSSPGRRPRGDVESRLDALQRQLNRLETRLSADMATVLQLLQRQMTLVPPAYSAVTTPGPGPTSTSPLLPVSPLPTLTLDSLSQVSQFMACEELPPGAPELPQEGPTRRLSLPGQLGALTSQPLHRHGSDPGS

This assay concerns the target human ether-à-go-go-related gene (hERG) potassium channel (human, UniProt Q12809). In words: primary screen, population patch clamp on CHO cells stably expressing hERG; higher = less effect of the substance.
In the case of `O=C(Nc1ccc2c(c1)OCCO2)C1CCCN(S(=O)(=O)c2cccc3nsnc23)C1` (stereo not drawn), the “hERG current change (%, negative = inhibition) at 10uM” value is on record as 4.93%. As for `CCOC(=O)C1(CCc2ccccc2)CCN(C(=O)[C@@H]2C[C@@H](C)NC(=S)N2)CC1`, the figure is 6.08%. The same measure for `COc1ccc(-c2nc(CN3CCN(C(=O)c4ccco4)CC3)c(C)o2)cc1OC`: 1.8%; for `Cc1ccc(C(=O)N/N=C\c2ccc(OC(=O)c3cccc(F)c3)cc2)cn1`: 11%; for `COc1ccc(NS(=O)(=O)c2ccc(N3CCOCC3)c(NC(=O)c3ccc(OC)cc3)c2)cc1`: -1.38%. The same measure for `O=C(Nc1ccc(C(=O)N2CCOCC2)cc1)c1cccs1`: 19.7%; for `CS(=O)(=O)c1cccc(C(=O)N(CCc2ccccc2)Cc2cccs2)c1`: -48.6%. On to `CCN(CC)CCOC(=O)c1ccc(Cl)cc1Cl.Cl`, for which the “hERG current change (%, negative = inhibition) at 10uM” value is listed as -55.4%. As for `COc1ccc(CCNS(=O)(=O)c2ccc(Cl)cc2)cc1OC`, the figure is -6.54%; as for `O=C(/C=C/c1ccc(F)cc1)NC(=S)N1CCCCC1c1cccnc1` (stereo not drawn), -68.1%; as for `CCOc1ccc(CN2CCCC(CO)(Cc3ccccc3F)C2)cc1` (stereo not drawn), -64.8%. The same measure for `Cc1ccc(C(O)(CNCc2ccccc2)c2ccccc2)cc1` (stereo not drawn): -33.9%; for `CN(C)c1ccc(/C=N/NC(=O)CCC(=O)NCc2ccccc2)cc1`: 11.3%; for `Cc1cc(C)cc(NC(=O)N2CCN(C/C=C/c3ccccc3)CC2)c1`: -69%. The same measure for `COc1ccc(C(=O)NCCCSC)cc1OC1CCN(C(C)C)CC1`: -11.8%; for `COC(=O)c1cc(S(=O)(=O)NCc2cccs2)c[nH]1`: 19.1%. Consider `Cn1cnnc1-c1cccc(NS(=O)(=O)c2ccc(N3CCCC3=O)cc2)c1`, for which the “hERG current change (%, negative = inhibition) at 10uM” value turned out to be 9.92%.

As to `CC1CCC(N2CCN(C(=O)c3ccccc3F)CC2)CC1.O=C(O)C(=O)O` (stereo not drawn), the “hERG current change (%, negative = inhibition) at 10uM” value came to -2.63%. As for `COCCNc1c2c(c(C#N)c3nc4ccccc4n13)CCCC2`, the “hERG current change (%, negative = inhibition) at 10uM” value is reported as -44.1%. The same measure for `CCn1nc(C(=O)NNC(=O)CCOc2cc(C)ccc2C)c2ccccc2c1=O`: -77.6%; for `Cc1ccc2c(c1)nnn2C1CCN(S(=O)(=O)c2ccc(C(=O)NC3CCCC3)cc2)CC1`: 15.9%; for `CCN(CC)S(=O)(=O)c1ccc(S(=O)(=O)N2CCCC2C(=O)O)cc1` (stereo not drawn): -0.323%. The same measure for `COc1ccc(CCNCc2ccccc2)cc1.O=C(O)C(=O)O`: -23.9%; for `O=C(NCCc1ccc(Cl)cc1)C1CCCN1C(=O)Nc1ccccc1` (stereo not drawn): -11.5%. As for `O=[N+]([O-])c1cc(Cl)c(O)c(-[n+]2c(-c3ccccc3)cc(-c3ccccc3)cc2-c2ccccc2)c1.[O-][Cl+3]([O-])([O-])[O-]`, the figure is -38.7%. Take `Cc1ccc(CNC(=O)CCC2CCCN(Cc3ccc4cccc(F)c4n3)C2)o1` (stereo not drawn): the “hERG current change (%, negative = inhibition) at 10uM” value is -52.1%. As to `C=C(C)Cn1c(=O)c2c(nc3n2CCCN3CCc2ccccc2)n(C)c1=O`, the “hERG current change (%, negative = inhibition) at 10uM” value is recorded as -73.3%. As for `COC(=O)c1ccc(/C=C2\Oc3ccccc3NC2=O)cc1`, the figure is 15.5%; as for `CSCC[C@H](NC(=O)OC(C)(C)C)c1nnc(SCc2cccc(F)c2)o1`, -30.3%. Take `CC(=O)c1ccc(OCCNS(=O)(=O)c2ccc(-n3cnnn3)c(C)c2)cc1`: the “hERG current change (%, negative = inhibition) at 10uM” value was determined as -2.88%. On to `COc1ccc(S(=O)(=O)N2CCN(c3ccccc3OC)CC2)cc1C(=O)N1CCCCC1`, for which the “hERG current change (%, negative = inhibition) at 10uM” value is on record as 7.51%.

Regarding `COC(=O)c1ccc(CSc2ccc3nnc(-c4ccc(OC)cc4)n3n2)o1`, the “hERG current change (%, negative = inhibition) at 10uM” value is given as -44.2%. As for `CCOc1ccccc1CNC(=O)CCNS(=O)(=O)c1ccc2[nH]c(=O)oc2c1`, the figure is -2.89%. For the molecule `Cc1ccc(CN2CCN(/N=C/c3ccc(O)c(O)c3)CC2)cc1`, the “hERG current change (%, negative = inhibition) at 10uM” value is -21.7%.

As to `COC(=O)c1cccc(C(=O)N2CCC(CO)(CCc3ccccc3)CC2)c1`, the “hERG current change (%, negative = inhibition) at 10uM” value was determined as -13.6%. The same measure for `CCOC(=O)C1CCN(C(=O)C2CCN(C(=O)c3ccc([N+](=O)[O-])cc3)CC2)CC1`: -69.3%; for `COc1cc(C(=O)NCCNC(=O)c2ccc(C)nc2)cc(OC)c1OC`: 11.8%; for `Cl.OC(COCc1ccc2c(c1)OCO2)CN1CCC(Cc2ccccc2)CC1` (stereo not drawn): -87.6%. Regarding `CC(C)Cn1c(N)c(C=O)c(=O)n(C)c1=O`, the “hERG current change (%, negative = inhibition) at 10uM” value was 26.4%. As for `Fc1ccccc1CN1CCN(c2ncccn2)CC1`, the figure is 5.66%.

As to `CCC(CC)c1nnc(NC(=O)c2cc(C(=O)OC)cc([N+](=O)[O-])c2)s1`, the “hERG current change (%, negative = inhibition) at 10uM” value is 7.7%.

For `CN(C)CCn1c2c(c(SCC(=O)N3CCc4ccccc43)nc1=O)CCCC2`, the “hERG current change (%, negative = inhibition) at 10uM” value is on record as -44.7%. The same measure for `Cc1cc(C)n2nc(-c3sccc3-n3c(C)ccc3C)cc2n1`: 17.3%. Turning to `CCn1ccnc1CN(C)Cc1c(C(=O)N2C[C@@H](C)O[C@@H](C)C2)nc2ccc(Cl)cn12`, the “hERG current change (%, negative = inhibition) at 10uM” value was found to be 11.6%. `O=C(N/N=C/c1ccco1)c1cc(-c2ccccc2)nc2ccccc12`: the “hERG current change (%, negative = inhibition) at 10uM” value is on record as 2.45%. The same measure for `Cc1cccc(NC(=S)N(CCCN2CCCC2)Cc2cccn2Cc2ccc(Cl)cc2)c1`: -71.8%. Take `COc1ccc(/C=C2/C(=O)OCc3cc(OC)c(OC)cc32)c(OC)c1`: the “hERG current change (%, negative = inhibition) at 10uM” value stood at -27.8%.

For `COc1ccc(-n2nc(C(=O)NCC(=O)N3CCN(c4ccccc4OC)CC3)c3ccccc3c2=O)c(OC)c1`, the “hERG current change (%, negative = inhibition) at 10uM” value is -18.4%. The same measure for `COc1ccc(F)cc1C(=O)C1CCCN(Cc2cccn2-c2cccnc2)C1` (stereo not drawn): -47%. Consider `Cc1ccc(C(=O)N2CCN(c3ccccn3)CC2)cc1Cl`, for which the “hERG current change (%, negative = inhibition) at 10uM” value was found to be -3.65%. As for `Cc1ccc(SCc2ccc(C(=O)N3CCCC3)cc2)cc1`, the figure is -30.1%; as for `Cc1ccc(C(=O)c2ccc(C(F)(F)F)cc2)cc1`, 7.79%.

With `CCc1ccc2[nH]c(=O)c(CN(CCN(CC)CC)C(=O)NC3CCCCC3)cc2c1`, the “hERG current change (%, negative = inhibition) at 10uM” value is on record as -66.6%. As for `COc1cc(OC)cc(C(=O)N2CCN(C(=O)COc3ccc4ccccc4c3)CC2)c1`, the figure is -64.8%; as for `CCOC(=O)c1ccc(NC(=O)C2C3C=CC(C3)C2C(=O)O)cc1` (stereo not drawn), 4.67%; as for `CC1(c2ccccc2)NC(=O)N(CC(=O)Nc2ccc(Cl)c(S(=O)(=O)N3CCCCC3)c2)C1=O` (stereo not drawn), -8.09%. As for `CCC(=O)Nc1cc(-c2cc3ccccc3oc2=O)ccc1OC`, the figure is -29.6%.

Values taken from publication PMC4336329 (PLoS ONE, 2015).
